Measured values published in PubChem BioAssay (Tox21).
Records with an inconclusive call do not appear. The source made the active and inactive calls. Unless noted, calls follow the shape of the dose curve; as a rule, active = well fitted curve in the direction sought with a large enough effect in the repeat runs; inconclusive = weak or mixed curves; inactive = no such curve, though single readings can be large; an effect the other way counts as inactive or inconclusive.

Tests used:
[1] = biological target: Thyrotropin receptor (Homo sapiens) (UniProt P16473); experiment: qHTS assay to identify small molecule antagonists of the thyroid stimulating hormone receptor (TSHR) signaling pathway (AID 1259385; calls by dose curve; also: nearly all actives have a fitted effect of over 20% in size)
Sequence of Thyrotropin receptor (Homo sapiens) (P16473 whole entry, looked up): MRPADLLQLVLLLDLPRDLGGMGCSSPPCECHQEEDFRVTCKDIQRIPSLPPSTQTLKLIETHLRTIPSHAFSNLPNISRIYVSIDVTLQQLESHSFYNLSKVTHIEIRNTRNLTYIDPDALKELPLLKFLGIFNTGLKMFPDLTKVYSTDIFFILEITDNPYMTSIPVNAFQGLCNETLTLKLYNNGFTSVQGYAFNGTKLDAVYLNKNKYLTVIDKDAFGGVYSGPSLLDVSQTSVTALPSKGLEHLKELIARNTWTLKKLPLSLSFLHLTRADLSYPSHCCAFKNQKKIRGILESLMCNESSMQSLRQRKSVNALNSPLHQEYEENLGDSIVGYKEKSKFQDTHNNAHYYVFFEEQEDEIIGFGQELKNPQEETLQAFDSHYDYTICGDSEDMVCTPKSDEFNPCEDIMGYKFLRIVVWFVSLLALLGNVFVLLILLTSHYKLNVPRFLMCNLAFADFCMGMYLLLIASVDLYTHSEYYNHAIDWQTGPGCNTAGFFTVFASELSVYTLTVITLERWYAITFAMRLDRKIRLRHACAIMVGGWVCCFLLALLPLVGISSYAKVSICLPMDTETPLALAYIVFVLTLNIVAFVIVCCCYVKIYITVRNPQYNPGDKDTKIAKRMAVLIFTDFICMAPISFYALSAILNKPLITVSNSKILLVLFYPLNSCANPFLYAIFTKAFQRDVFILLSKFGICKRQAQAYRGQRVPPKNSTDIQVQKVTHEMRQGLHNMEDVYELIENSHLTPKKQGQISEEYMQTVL
Outline: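 Antagonist mode: compound-treated TSHR-expressing HEK293 cells were stimulated with 1.5 ng/mL TSH (final) in presence of Ro20-1724 for 30 min at RT. HTRF cAMP detection after 1 h; each compound tested at 15 concentrations, triplicate.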

[2] = qHTS assay to identify small molecule agonists of the estrogen receptor alpha (ER-alpha) signaling pathway in the presence of an antagonist - cell viability counter screen (AID 1259386); also: series mostly up to about 92 µM; nearly all actives have a fitted effect of over 30% in size
Outline: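 Compounds tested at 15 concentrations for 22 h at 37C alongside 10.0nM (final) ICI-182,780 antagonist, in VM7Luc4E2 cells grown in phenol red-free, charcoal-stripped medium. Viability read by CellTiter-Fluor fluorescence after 1 h reagent incubation.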

[3] = biological target: Progesterone receptor (Homo sapiens) (UniProt P06401); experiment: qHTS assay to identify small molecule agonists of the progesterone receptor (PR) signaling pathway (AID 1346784; calls by dose curve; also: nearly all actives have a fitted effect of over 30% in size)
Sequence of Progesterone receptor (Homo sapiens) (P06401 whole entry, looked up): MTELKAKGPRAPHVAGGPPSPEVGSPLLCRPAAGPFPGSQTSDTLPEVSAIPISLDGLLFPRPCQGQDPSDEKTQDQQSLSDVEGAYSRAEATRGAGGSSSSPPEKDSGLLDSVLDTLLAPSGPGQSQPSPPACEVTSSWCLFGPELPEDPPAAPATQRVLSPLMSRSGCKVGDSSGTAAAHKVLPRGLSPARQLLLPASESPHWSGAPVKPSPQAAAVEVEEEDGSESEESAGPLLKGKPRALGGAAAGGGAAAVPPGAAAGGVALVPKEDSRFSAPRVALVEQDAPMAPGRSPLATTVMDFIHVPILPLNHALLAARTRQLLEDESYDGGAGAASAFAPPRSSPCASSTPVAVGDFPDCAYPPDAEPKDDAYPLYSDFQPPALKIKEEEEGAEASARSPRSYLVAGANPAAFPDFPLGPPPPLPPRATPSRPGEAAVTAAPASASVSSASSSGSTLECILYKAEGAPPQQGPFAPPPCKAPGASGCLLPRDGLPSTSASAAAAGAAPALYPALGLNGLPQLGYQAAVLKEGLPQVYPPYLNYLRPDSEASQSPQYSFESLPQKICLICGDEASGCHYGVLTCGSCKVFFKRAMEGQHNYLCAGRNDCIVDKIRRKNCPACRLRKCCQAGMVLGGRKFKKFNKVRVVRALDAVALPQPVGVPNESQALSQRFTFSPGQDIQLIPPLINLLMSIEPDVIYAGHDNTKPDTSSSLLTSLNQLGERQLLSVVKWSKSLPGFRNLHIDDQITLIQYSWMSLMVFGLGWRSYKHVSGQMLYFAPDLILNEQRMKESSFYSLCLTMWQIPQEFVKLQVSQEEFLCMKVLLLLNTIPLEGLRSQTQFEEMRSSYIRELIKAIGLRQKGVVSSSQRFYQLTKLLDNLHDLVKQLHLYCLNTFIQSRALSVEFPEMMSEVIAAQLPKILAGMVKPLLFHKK
Outline: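 Reporter assay, GripTite PR-UAS-bla HEK 293T cells: 16 hr exposure to DMSO-dissolved compounds at 37C, 5% CO2, in steroid-depleted (2% charcoal-stripped FBS) medium; beta-lactamase measured by FRET fluorescence.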

[4] = biological target: Progesterone receptor (Homo sapiens) (UniProt P06401); experiment: qHTS assay to identify small molecule antagonists of the progesterone receptor (PR) signaling pathway (AID 1346795; active = well fitted inhibition curve with a large enough effect in the signal ratio in the repeat runs, not every such curve was filed as active; the % refers to the signal ratio)
Outline: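 Stimulus R5020 at 1 nM final; cells HEK293T PR-UAS-bla; medium with 2% charcoal-stripped FBS; compound exposure 16 hr at 37C, 5% CO2; detection by FRET beta-lactamase substrate, 2 hr, room temperature.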

[5] = qHTS assay to identify small molecule antagonists of the progesterone receptor (PR) signaling pathway - cell viability counter screen (AID 1346798); also: series mostly up to about 92 µM; nearly all actives have a fitted effect of over 50% in size
Outline: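 In the same plates used for the beta-lactamase readout, cell viability of compound- and R5020-treated PR-UAS-bla HEK293T cells (16 hr, 37C) was assessed by CellTiter-Glo luminescence.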

[6] = qHTS assay to identify small molecule agonists of the progesterone receptor (PR) signaling pathway - cell viability counter screen (AID 1346799; calls by dose curve; also: nearly all actives have a fitted effect of over 45% in size)
Outline: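 Multiplexed viability read: CellTiter-Glo luminescence, 30 min RT, following LiveBLAzer FRET measurement on PR-UAS-bla HEK293T cells exposed to compounds 16 hr.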

[7] = qHTS assay to identify small molecule antagonists of the TGF-beta/Smad signaling pathway - cell viability counter screen (AID 1346824); also: nearly all actives have a fitted effect of over 50% in size
Outline: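 Cytotoxicity counter-screen run in the same wells as the beta-lactamase Smad reporter read: CellTiter-Glo luminescence after 30 min at room temperature. HEK 293T SBE-bla cells had 5 hr compound exposure at 37 C with TGF-beta1 (0.25 ng/mL stock).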

[8] = qHTS assay to identify small molecule agonists of the TGF-beta/Smad signaling pathway - cell viability counter screen (AID 1346829); also: top concentration of the series differs between compounds; nearly all actives have a fitted effect of over 45% in size
Outline: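 After overnight seating at 37 C and 5% CO2, reporter cells got compounds for 5 hr and FRET substrate for 2 hr; cell viability then came from CellTiter-Glo luminescence.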

[9] = biological target: Thyrotropin-releasing hormone receptor (Homo sapiens) (UniProt P34981); experiment: qHTS assay to identify small molecule antagonists of the thyrotropin-releasing hormone receptor (TRHR) signaling pathway (AID 1346877; active = well fitted inhibition curve with a large enough effect in the repeat runs, not every such curve was filed as active; also: series mostly up to about 51 µM)
Sequence of Thyrotropin-releasing hormone receptor (Homo sapiens) (P34981 whole entry, looked up): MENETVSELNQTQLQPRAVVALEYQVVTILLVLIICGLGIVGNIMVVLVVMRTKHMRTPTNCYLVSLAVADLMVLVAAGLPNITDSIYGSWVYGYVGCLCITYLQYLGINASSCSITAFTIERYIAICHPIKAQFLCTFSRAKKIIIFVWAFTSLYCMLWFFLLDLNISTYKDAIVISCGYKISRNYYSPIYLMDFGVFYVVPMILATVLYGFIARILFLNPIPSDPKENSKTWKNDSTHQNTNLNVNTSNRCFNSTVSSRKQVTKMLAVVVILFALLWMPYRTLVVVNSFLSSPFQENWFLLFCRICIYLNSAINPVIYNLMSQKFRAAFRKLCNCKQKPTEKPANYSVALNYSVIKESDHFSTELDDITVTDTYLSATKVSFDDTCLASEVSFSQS
Outline: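 Antagonist mode: after a 5 min room-temperature compound exposure, cells were stimulated with 1 nM (final) TRH. Dye-loaded TRHR-HEK293 cells were used, and calcium-dependent fluorescence was followed for 3 min, with 15-point titrations run in triplicate.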

[10] = biological target: Thyrotropin-releasing hormone receptor (Homo sapiens) (UniProt P34981); experiment: qHTS assay to identify small molecule agonists of the thyrotropin-releasing hormone receptor (TRHR) signaling pathway (AID 1346891; calls by dose curve; also: series mostly up to about 58 µM)
Outline: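 Readout was intracellular calcium fluorescence in TRHR-Hek293 cells. Cells were incubated 18 h, dye-loaded 2 h at 37 °C, and treated with compound in agonist mode.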

[11] = Human pregnane X receptor (PXR) small molecule agonists, qHTS cell viability counter screen (AID 1346977); also: nearly all actives have a fitted effect of over 50% in size
Outline: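 In each well, the PXR reporter HepG2 line was checked for viability: CellTiter-Fluor reagent added 23hr post-dosing, fluorescence read after 1hr incubation at 37C.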

[12] = Caspase-3/7 induction in HepG2 cells by small molecules, qHTS assay (AID 1346978); also: nearly all actives have a fitted effect of over 15% in size
Outline: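 Caspase-3/7 induction was measured by Caspase-Glo 3/7 luminescence (30 min, room temperature) after a 17 hr compound exposure of wild-type HepG2 cells seeded at 2,000 per well and pre-incubated 5 hr.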

[13] = Caspase-3/7 induction in CHO-K1 cells by small molecules, qHTS cell viability counter screen (AID 1346979); also: nearly all actives have a fitted effect of over 35% in size
Outline: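 Following a 5hr settling period, CHO-K1 cells at 1,500 per well received DMSO-dissolved compounds. Cell viability was quantified 16hr later by CellTiter-Fluor fluorescence, measured after 1hr with reagent at 37C.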

[14] = Caspase-3/7 induction in CHO-K1 cells by small molecules, qHTS assay (AID 1346980); also: nearly all actives have a fitted effect of over 15% in size
Outline: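 Luminescent Caspase-Glo 3/7 read (30min, room temperature) quantified apoptosis induction. Cells were wild-type CHO-K1, treated with compound for 17hr at 37 C and 5% CO2.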

[15] = Caspase-3/7 induction in HepG2 cells by small molecules, qHTS cell viability counter screen (AID 1346981); also: series mostly up to about 92 µM; nearly all actives have a fitted effect of over 30% in size
Outline: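 CellTiter-Fluor fluorescence measured viability in the same wells used for Caspase-Glo 3/7. HepG2 (wild type) at 2,000 cells/well were pre-incubated 5 hr, dosed, and given reagent at 16 hr, with 1 hr further at 37C.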

[16] = biological target: Nuclear receptor subfamily 1 group I member 2 (Homo sapiens) (UniProt O75469); experiment: Human pregnane X receptor (PXR) small molecule agonists, qHTS assay (AID 1346982); also: nearly all actives have a fitted effect of over 35% in size; also: potency is read from the fitted curve at half-maximal effect
Sequence of Nuclear receptor subfamily 1 group I member 2 (Homo sapiens) (O75469 whole entry, looked up): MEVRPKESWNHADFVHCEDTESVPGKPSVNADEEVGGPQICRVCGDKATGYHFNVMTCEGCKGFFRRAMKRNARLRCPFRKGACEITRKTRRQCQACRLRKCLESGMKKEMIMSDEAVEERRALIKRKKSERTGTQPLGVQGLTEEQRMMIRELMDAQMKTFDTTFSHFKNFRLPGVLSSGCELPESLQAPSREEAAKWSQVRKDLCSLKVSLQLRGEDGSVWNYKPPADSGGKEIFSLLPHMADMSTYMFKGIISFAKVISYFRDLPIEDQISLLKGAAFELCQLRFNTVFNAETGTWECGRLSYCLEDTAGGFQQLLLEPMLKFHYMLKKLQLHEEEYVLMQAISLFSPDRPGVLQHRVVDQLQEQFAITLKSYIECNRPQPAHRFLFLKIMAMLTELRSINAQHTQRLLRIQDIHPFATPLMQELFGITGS
Outline: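 Agonist mode: luminescence from ONE-Glo after 24 h compound exposure at 37C in HepG2 cells carrying hPXR-responsive CYP3A4 luciferase, plated in charcoal-stripped serum medium 5 h beforehand.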

[17] = biological target: Nuclear receptor subfamily 1 group I member 2 (Rattus norvegicus) (UniProt Q9R1A7); experiment: Rat pregnane X receptor (rPXR) activation by small molecules, qHTS assay (AID 1346983); conditions: rPXR luciferase reporter cells, One-Glo luminescence, 24 h; max activation: stronger effect = higher value; also: nearly all actives have a fitted effect of over 20% in size; also: potency is read from the fitted curve at half-maximal effect
Sequence of Nuclear receptor subfamily 1 group I member 2 (Rattus norvegicus) (Q9R1A7 whole entry, looked up): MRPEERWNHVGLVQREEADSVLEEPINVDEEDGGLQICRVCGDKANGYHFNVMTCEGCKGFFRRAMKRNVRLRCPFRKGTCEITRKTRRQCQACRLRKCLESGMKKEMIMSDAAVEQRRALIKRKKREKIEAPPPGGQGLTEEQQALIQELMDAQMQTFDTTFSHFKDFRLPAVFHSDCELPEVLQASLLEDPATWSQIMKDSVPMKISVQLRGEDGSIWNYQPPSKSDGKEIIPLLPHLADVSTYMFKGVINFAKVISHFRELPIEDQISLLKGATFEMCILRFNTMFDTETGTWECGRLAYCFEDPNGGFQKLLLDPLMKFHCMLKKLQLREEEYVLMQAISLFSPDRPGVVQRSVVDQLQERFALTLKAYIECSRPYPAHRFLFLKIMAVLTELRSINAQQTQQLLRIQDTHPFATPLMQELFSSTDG
Outline: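 Luminescent readout (One-Glo luciferase, 30 min room temperature) followed 24 hr compound treatment at 37 C of rPXR cells plated 2,000 per well and preincubated 5hr; qHTS format with compounds delivered in DMSO.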

[18] = biological target: Nuclear receptor subfamily 1 group I member 2 (Homo sapiens) (UniProt O75469); experiment: CYP3A4 induction through human pregnane X receptor (PXR) by small molecules, qHTS assay (AID 1346984); also: nearly all actives have a fitted effect of over 40% in size
Outline: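 Read-out is luminescence after One-Glo addition, following a 3 hr, 37C incubation with Luciferin-IPA CYP3A4 substrate (3uM final). Before that, compounds were on DPX-2 cells (HepG2 co-transfected with PXR element plus CYP3A4-promoter luciferase) for 24 hr at 37C.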

[19] = biological target: Nuclear receptor subfamily 1 group I member 2 (Homo sapiens) (UniProt O75469); experiment: Human pregnane X receptor (PXR) activation by small molecules, qHTS assay (AID 1346985); also: nearly all actives have a fitted effect of over 40% in size; also: potency is read from the fitted curve at half-maximal effect
Outline: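 DPX-2 cells (HepG2 co-transfected with a PXR response element and a CYP3A4-promoter luciferase construct) were seeded at 2,000 per well, rested 5 hr at 37C, then exposed to DMSO-dissolved compounds for 24 hr. Activation was read as luciferase luminescence.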

[20] = qHTS assay to identify small molecule agonists of the TGF-beta/Smad signaling pathway (AID 1346859; active = well fitted activation curve with a large enough effect in the signal ratio in the repeat runs, not every such curve was filed as active; the % refers to the signal ratio; also: series mostly up to about 77 µM)
Outline: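 Screening used HEK 293T SBE-bla cells at 4,000/well. Test agents: 5 hr, 37 C. Detection: FRET substrate, 2 hr RT, then excitation 405 nm with emissions at 460 and 530 nm.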
% is scaled to controls: 0 for no effect and ±100 for the full control effect.

COC(=O)[C@H]1[C@H]2C[C@@H]3c4[nH]c5cc(OC)ccc5c4CCN3C[C@H]2C[C@@H](OC(=O)COc2ccc(OC)cc2)[C@@H]1OC
active: Potency [19] 10 µM
inactive: Potency [1] | outcome [2] | Potency [3] | Potency [4] | Potency [5] | Potency [6] | outcome [7] | outcome [8] | outcome [9] | outcome [10] | Potency [11] | outcome [12] | Potency [13] | outcome [14] | outcome [15] | Potency [16] | max activation [17] -1.88% | Potency [18]

CC1=CC(=O)CCC1
inactive: Potency [1] | outcome [2] | Potency [3] | Potency [4] | Potency [5] | Potency [6] | outcome [7] | outcome [8] | outcome [9] | outcome [10] | Potency [11] | outcome [12] | Potency [13] | outcome [14] | Potency [16]

Nc1nc(F)nc2c1ncn2[C@@H]1O[C@H](CO)[C@@H](O)[C@@H]1O
inactive: Potency [1] | outcome [2] | Potency [3] | Potency [4] | Potency [5] | Potency [6] | outcome [7] | outcome [8] | outcome [20] | Potency [11] | outcome [12] | Potency [13] | outcome [14] | outcome [15] | Potency [16] | max activation [17] -2.35% | Potency [18] | Potency [19]

CCCC(C)CO (stereo not given)
inactive: Potency [1] | outcome [2] | Potency [3] | Potency [4] | Potency [5] | Potency [6] | outcome [7] | outcome [8] | outcome [20] | Potency [11] | Potency [13] | outcome [14] | outcome [15]

COc1cccc(Br)c1
inactive: Potency [1] | outcome [2] | Potency [3] | Potency [4] | Potency [5] | Potency [6] | outcome [7] | outcome [8] | outcome [9] | outcome [10] | Potency [11] | outcome [12] | Potency [13] | outcome [14] | outcome [15] | Potency [16]

CN(C)C(=O)Nc1ccccc1
inactive: Potency [1] | outcome [2] | Potency [3] | Potency [4] | Potency [5] | Potency [6] | outcome [7] | outcome [20] | outcome [9] | outcome [10] | Potency [11] | outcome [12] | Potency [13] | outcome [14] | outcome [15] | Potency [16]

CCc1cc(S(=O)(=O)O)c2cc(C(C)C)cccc1-2
inactive: Potency [1] | outcome [2] | Potency [3] | Potency [4] | Potency [5] | Potency [6] | outcome [7] | outcome [8] | outcome [9] | outcome [10] | Potency [11] | outcome [12] | Potency [13] | outcome [14] | Potency [16]

CC(C)c1ccc2oc3nc(N)c(C(=O)O)cc3c(=O)c2c1
active: Potency [16] 0.335 µM | Potency [17] 4.47 µM
inactive: Potency [1] | outcome [2] | Potency [3] | Potency [4] | Potency [5] | Potency [6] | outcome [7] | outcome [8] | outcome [9] | outcome [10] | Potency [11] | outcome [12] | Potency [13] | outcome [15] | Potency [18] | Potency [19]
